Results taken from PubChem BioAssay (EPA / NIEHS).
Calls of active or inactive are those of the source. How the source made its calls: active means hit-call score of the fitted dose curve at least 0.9, where 1 is the maximum; inactive means score below 0.9.

test: CCTE_Shafer_MEA_dev_mutual_information_norm: CCTE's Neural Network Formation Assay for Mutual Information Normalization, Shafer Lab (AID 2284091);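 on AC50: potency is for a decrease in mutual information relative to DMSO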
Procedure: CCTE_Shafer_MEA_dev assay is conducted using Axion Biosystems 48 well microelectrode array (MEA) plates and Maestro recording system. Each well of the MEA plate contains a grid of 16 microelectrodes embedded in the culture surface. Electrically active cells, such as neurons, can be cultured over the electrodes, and electrical activity in these cells can be recorded extracellularly. The spontaneous firing of neurons is captured from each electrode on a microsecond timescale providing both temporally and spatially precise data. […] The CCTE_Shafer_MEA_dev assay uses primary cultures of rat cortical neurons. Recordings are made on days post-plating 5, 7, 9 and 12. As these cultures mature over time, neural networks develop functional activity and form cohesive networks in which electrical activity can be highly coordinated. CCTE_Shafer_MEA_dev_mutual_information_norm is 1 of 19 assay components of the CCTE_Shafer_MEA_dev assay. It is a measure of shared information between electrodes during a recording in a microelectrode array (MEA) using Axion Biosystems Maestro 768 channel amplifier with the AxIS adaptive spike detector. To collapse across multiple recordings made on days post-plating 5, 7, 9 and 12, the trapezoidal area-under-the-curve of the component is calculated.Data from the assay component CCTE_Shafer_MEA_dev_mutual_information_norm was analyzed into 1 assay endpoint. This assay endpoint, CCTE_Shafer_MEA_dev_mutual_information_norm, was analyzed in the negative analysis fitting direction relative to DMSO as the negative control and baseline of activity. Using a type of functional reporter, gain or loss-of-signal activity can be used to understand electrical activity.
On the day prior to culture, each well was coated thoroughly with 150 uL of 0.05% polyethyleneimine (PEI, Sigma Cat P3143) in 50 mM HEPES (Sigma Cat H7523) at a pH of 8. The plate was incubated at 37C for one hour. PEI was rinsed out with 500 uL of sterile water three times. Plates were stored at 4C until the day of culture. This culture was plated at a seeding density of 1.5 x 10^5 cells/well on a 48-well MEA plate, prepared as described above. Cells were administered via a 25 uL media/laminin ([…]; Sigma Cat L2020-1MG) drop directly onto the microelectrode array, as adding the cells with the laminin results in better attachment than pre-coating with laminin. After 2 hours, an additional 475 uL of cortical media was added and the cells returned to the incubator. Exposure starts at day 0 of plating and is continued over twelve days of network development until the experiment is terminated. Cells are fed with fresh medium on DIV 5 and 9, following the recordings on those days. The entire volume of media in the well is exchanged and any vehicle or compound treatment is renewed. Complete details are found in OP-NHEERL/ISTD/SBB/TJS/2015-03-r0 (available on request, email shafer.tim@epa.gov). Measurement of the electrical activity is non-invasive, and recordings can be made from the same plate over multiple different days of the culture. In cortical neurons, this allows for the measurement of extracellular action potentials over the period during which networks form in the MEA plate.

SMILES	AC50	outcome
CC(CNC(=S)[S-])NC(=S)[S-].[Zn+2] (configuration not stated)	4.05 µM (active)	
O=C1CC2(CCCC2)CC(=O)N1CCCCN1CCN(c2ncccn2)CC1		inactive
F		inactive
[O]=[V]([OH])([OH])[OH]	4.55 µM (active)	
CC(C)O		inactive
CCCCCC=C(C)C(CC)CCO (configuration not stated)		inactive
C[C@@H]1CCO[C@H]2Cn3cc(C(=O)NCc4ccc(F)cc4F)c(=O)c(O)c3C(=O)N12	1.55 µM (active)	
CC(C)c1nn(C(=O)NC(C)(C)C)c(=O)n1N		inactive
Brc1cc(Br)c(Oc2cc(Br)c(Br)cc2Br)cc1Br		inactive
CC(=O)N[C@@H](CC(=O)O)C(=O)O		inactive
CCCCCC(C)(CC)C(=O)NC (configuration not stated)		inactive
C[C@@H]1CC[C@@H](C(C)(C)O)[C@H](O)C1		inactive
BrC1CC(Br)CC(Br)CC(Br)CC(Br)CC(Br)C1 (configuration not stated)	2.73 µM (active)	
Cc1[nH]n(C)c(=O)c1C(=O)c1ccc(C(F)(F)F)cc1S(C)(=O)=O		inactive
c1ccc2c(c1)ccc1c3ccccc3ccc21		inactive
CCc1ccccc1		inactive
c1cc2c3c(c1)ccc1cccc(c13)C2		inactive
